# Compounds without any hit were thinned out: in the full panel of roughly 83,000, 20% have a hit.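 Method: cells in 96-well plates; compound added at one concentration; 48 h incubation; percent growth measured; values under 10 scored active.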 Unmarked numbers belong to inactive results. The source made the active and inactive calls.
# Key:
# Assay in all cases: NCI-60 one-dose screen, 48 h (100 = growth as untreated, 0 = no growth, -100 = all killed)
# Conditions in all cases: 10 µM unless noted
# DU-145 prostate = system: DU-145 prostate
# K-562 leukemia = system: K-562 leukemia
# MALME-3M melanoma = system: MALME-3M melanoma
# MDA-MB-231 breast = system: MDA-MB-231 breast
# RXF 393 renal = system: RXF 393 renal
# SF-268 CNS = system: SF-268 CNS
# SF-295 CNS = system: SF-295 CNS
# SF-539 CNS = system: SF-539 CNS
# UACC-257 melanoma = system: UACC-257 melanoma
# M14 melanoma = system: M14 melanoma
# HCT-15 colon = system: HCT-15 colon
# HT29 colon = system: HT29 colon
# SNB-75 CNS = system: SNB-75 CNS
# SNB-19 CNS = system: SNB-19 CNS
# U251 CNS = system: U251 CNS
# PC-3 prostate = system: PC-3 prostate
# SK-MEL-5 melanoma = system: SK-MEL-5 melanoma
# UACC-62 melanoma = system: UACC-62 melanoma
# LOX IMVI melanoma = system: LOX IMVI melanoma
# SK-MEL-28 melanoma = system: SK-MEL-28 melanoma
SMILES,growth (DU-145 prostate),growth (K-562 leukemia),growth (MALME-3M melanoma),growth (MDA-MB-231 breast),growth (RXF 393 renal),growth (SF-268 CNS),growth (SF-295 CNS),growth (SF-539 CNS),growth (UACC-257 melanoma),growth (M14 melanoma),growth (HCT-15 colon),growth (HT29 colon),growth (SNB-75 CNS),growth (SNB-19 CNS),growth (U251 CNS),growth (PC-3 prostate),growth (SK-MEL-5 melanoma),growth (UACC-62 melanoma),growth (LOX IMVI melanoma),growth (SK-MEL-28 melanoma)
C[C@@H](Oc1cc(-c2cnn(C3CCNCC3)c2)cnc1N)c1c(Cl)ccc(F)c1Cl,-0.0589% (active),-38.7% (active),-88.2% (active),-58.6% (active),-87.3% (active),1.66% (active),-72.1% (active),-95.5% (active),-83.3% (active),-77.2% (active),-5.99% (active),-49.4% (active),-67.7% (active),3.67% (active),-71.9% (active),-5.54% (active),-99.8% (active),-83.5% (active),-90.8% (active),-84.7% (active)
C[C@@H](Nc1cc(F)cc(F)c1)c1cc(C(=O)N(C)C)cc2c(=O)cc(N3CCOCC3)oc12,68.2%,87.6%,68.9%,82.4%,-16.4% (active),56.8%,14.8%,24.1%,35.2%,69.2%,84%,23.9%,-8.61% (active),64.1%,61.4%,29%,73.2%,11.3%,48.2%,46.3%
N#Cc1ccc(-n2nnc3ccccc32)cc1C#N,93.5%,93%,96.6%,111%,100%,105%,91.5%,101%,89.4%,106%,99.8%,108%,121%,112%,91.3%,101%,97.6%,94.5%,99.4%,104%
CNC(=O)c1cc(Oc2ccc(NC(=O)Nc3ccc(Cl)c(C(F)(F)F)c3)c(F)c2)ccn1,14.9%,-3.75% (active),-36.3% (active),-57.2% (active),-31.3% (active),-30.6% (active),-47.4% (active),-71.7% (active),-50.3% (active),-28.1% (active),-18.1% (active),-35.2% (active),-68.8% (active),3.52% (active),-44.4% (active),3.89% (active),-95.9% (active),-41.9% (active),-89% (active),-53.7% (active)
CN(c1ncccc1CNc1nc(Nc2ccc3c(c2)CC(=O)N3)ncc1C(F)(F)F)S(C)(=O)=O,11.2%,4.58% (active),-14.4% (active),3.93% (active),-43.3% (active),2.36% (active),11.8%,-36% (active),-29.1% (active),-23.9% (active),2.3% (active),-28.4% (active),-43.3% (active),7.98% (active),-0.121% (active),7.2% (active),-38.3% (active),-64.6% (active),2.21% (active),-16.1% (active)
Cc1cn(-c2cc(NC(=O)c3ccc(C)c(Nc4nccc(-c5cccnc5)n4)c3)cc(C(F)(F)F)c2)cn1,46%,-11.1% (active),-15% (active),40%,-4.7% (active),55.8%,42.9%,82.4%,34.5%,8.64% (active),22.8%,17.4%,55.7%,69.9%,37.5%,26%,-22.5% (active),9.88% (active),44.1%,-27.1% (active)
Cn1c(=O)c(F)c(Nc2ccc(I)cc2F)c2c(=O)n(C[C@@H](O)CO)cnc21,52.1%,28.5%,0.26% (active),19%,-3.91% (active),59.5%,77.5%,52.3%,-21.4% (active),6.75% (active),54.6%,7.51% (active),62.7%,42.6%,31.4%,68.4%,36.3%,0.259% (active),15.3%,0.0364% (active)
Nc1ncnc2c1c(-c1cccc(OCc3ccccc3)c1)cn2C1CC(CN2CCC2)C1 (stereo not given),44.5%,-45.7% (active),-79.7% (active),3.88% (active),-16.4% (active),17.3%,-47.3% (active),-84.4% (active),-79.4% (active),-78.1% (active),10.1%,-39.8% (active),-28.7% (active),32.1%,-17.9% (active),27.4%,-96.7% (active),-55.9% (active),-75% (active),-69.6% (active)
O=C(Nc1cn[nH]c1-c1nc2ccc(CN3CCOCC3)cc2[nH]1)NC1CC1,41%,12.7%,51.8%,1.37% (active),-56.5% (active),23.8%,-10.5% (active),-60.9% (active),59.7%,34%,50.2%,16.3%,-42.1% (active),19.5%,18.6%,38.5%,36.1%,25.1%,1.79% (active),39.5%
CN1CCN(c2ccc(OC(F)(F)F)c(Nc3ncc4c(n3)-c3c(c(C(N)=O)nn3CCO)CC4)c2)CC1,10.2%,8.71% (active),83.6%,32.1%,32.9%,35.6%,33.4%,3.87% (active),47.6%,10.2%,10.7%,10.3%,7.72% (active),23.4%,25.4%,36.8%,23.4%,35.9%,25.6%,88.7%
NC[C@@](O)(c1ccc(Cl)cc1)c1ccc(-c2cn[nH]c2)cc1,30.3%,17.2%,-24.7% (active),31.7%,-6.86% (active),35.5%,28.6%,3.43% (active),-23.9% (active),7.61% (active),9.55% (active),1.46% (active),-6.12% (active),30.6%,19.1%,40.1%,39.3%,-2.01% (active),7.1% (active),3.21% (active)
C=CC(=O)Nc1cccc(Nc2nc(Nc3ccc(N4CCN(C(C)=O)CC4)cc3OC)ncc2C(F)(F)F)c1,16.7%,18.7%,22.2%,21.7%,-11.2% (active),24.1%,39.5%,18.6%,24.5%,16.9%,5% (active),-7.05% (active),16.1%,39.6%,30.1%,27.6%,6.86% (active),11.1%,6.36% (active),50.6%
C#Cc1cccc(Nc2ncnc3cc(OCCOC)c(OCCOC)cc23)c1,35.8%,51.3%,67.6%,67%,46.1%,62.9%,84.9%,81.1%,85.7%,48.5%,39.3%,53.2%,71.6%,79.8%,68.8%,73.4%,77.1%,50.9%,47.2%,86.8%
C=C1CC[C@@H]2[C@](C)(COC(C)=O)[C@H](OC(C)=O)CC[C@@]2(C)[C@@H]1C/C=C1/C(=O)OC[C@H]1OC(C)=O,50.9%,11.1%,77.7%,95.8%,-7.35% (active),87.1%,95%,8.54% (active),66.5%,35.4%,-23% (active),-39.4% (active),44.9%,83%,54%,88.5%,56.2%,29.7%,-74.4% (active),37.8%

# From PubChem BioAssay (NCI)
